Data on 20 molecules can be found in PubChem BioAssay (NCI).

Holding throughout (experiment): NCI-60 one-dose screen, 48 h (100 = growth as untreated, 0 = no growth, -100 = all killed)
One test has as its system DU-145 prostate. Particulars: 10 µM unless noted.
For the next test, the system named is K-562 leukemia. Particulars: 10 µM unless noted.
In a further test the test system is MALME-3M melanoma. Particulars: 10 µM unless noted.
In a further test the test system is MDA-MB-231 breast. Particulars: 10 µM unless noted.
Another test has as its system RXF 393 renal. Particulars: 10 µM unless noted.
The subject of another test is SF-268 CNS. The conditions noted are these: 10 µM unless noted.
A further test relates to SF-295 CNS. Particulars: 10 µM unless noted.
Another test concerns SF-539 CNS. The conditions noted are these: 10 µM unless noted.
For a further test, the system named is M14 melanoma. Particulars: 10 µM unless noted.
The next test relates to UACC-257 melanoma. The conditions noted are these: 10 µM.

This is part of a sample that, as a whole, favours compounds with a hit. Of some 83,000 tested, about 20% had one in any assay.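 Percent growth is the endpoint: 0 to 100 indicates growth inhibition (40 means 60% inhibition), 0 means no net growth, and negative values indicate cell death.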 Unmarked numbers belong to inactive results. The source made the active and inactive calls. Rule for the calls: active = growth percent below 10; inactive = the rest.

`CCN(CC)CCSc1c2ccc(Cl)cc2nc2ccc(OC)cc12`: the growth with DU-145 prostate is -38% (active); with K-562 leukemia it was 9.42% (active); in the test with MALME-3M melanoma, 101%; in the test on MDA-MB-231 breast, 51.9%; with RXF 393 renal it was 116%; in the test on SF-268 CNS it was 96.7%. Moreover, the growth in the test on SF-295 CNS is 105%; in the test with SF-539 CNS it was 99.6%; in the test on M14 melanoma, 79%.
For the molecule `CC(=O)n1cc([C@H]2CC[C@H](c3cn(C(C)=O)c4ccccc34)c3c2[nH]c2ccccc32)c2ccccc21`, the growth in the test on DU-145 prostate was 93.2%; with K-562 leukemia, 69.9%; with MALME-3M melanoma, 91.4%; with MDA-MB-231 breast it was 70.8%; in the test with RXF 393 renal, 96.5%; in the test on SF-268 CNS, 76.9%. Moreover, the growth with SF-295 CNS is 80%; in the test with SF-539 CNS it was 92.7%; in the test with UACC-257 melanoma it was 89.5%; in the test with M14 melanoma, 79.1%.
`CC(C)CCN(CCCNc1c2c(nc3ccccc13)CCCC2)CCC(C)C`: the growth with DU-145 prostate is 86.3%; in the test with K-562 leukemia, 31.4%; in the test on MALME-3M melanoma it was 84.9%; in the test with MDA-MB-231 breast, 24.5%; in the test on RXF 393 renal it was 81.9%; in the test on SF-268 CNS, 89.4%. The growth was 80.1% with SF-295 CNS, 88.2% in the test with SF-539 CNS, 94.5% in the test with UACC-257 melanoma and 35.9% with M14 melanoma.
On to `C#CCC1(c2ccc(F)c(F)c2)NS(=O)(=O)c2ccccc21` (stereo not drawn), for which the growth in the test with DU-145 prostate is 107%; with K-562 leukemia, 89.4%; with MALME-3M melanoma, 93.7%; in the test with MDA-MB-231 breast, 109%; in the test with RXF 393 renal, 114%; with SF-268 CNS, 102%. The growth is 105% in the test on SF-295 CNS, 104% in the test on SF-539 CNS and 107% in the test on M14 melanoma.
As to `COc1ccc(-c2nc3sccn3c2-c2ccnc(NCCCNS(=O)(=O)c3ccc(C)cc3)n2)cc1`, the growth is 34.1% in the test on DU-145 prostate; 19.9% with K-562 leukemia; 54.7% in the test with MALME-3M melanoma; 23.5% in the test with MDA-MB-231 breast; 34.6% with RXF 393 renal; 38.1% in the test on SF-268 CNS. In addition, the growth is 21.4% in the test on SF-295 CNS, 56.9% in the test on SF-539 CNS, 40% in the test on UACC-257 melanoma and 23.2% in the test with M14 melanoma.
In the case of `CN1C(=O)[C@H]2c3c1cccc3[C@@]13NC(=O)O[C@H]1[C@H](CCC3(C)C)C2(C)C`, the growth in the test on DU-145 prostate was 106%; in the test on K-562 leukemia, 82.6%; in the test with MALME-3M melanoma, 110%; in the test on MDA-MB-231 breast it was 88.6%; in the test on RXF 393 renal, 101%; in the test on SF-268 CNS, 95.2%. In addition, the growth was 75% in the test with SF-295 CNS, 98% with SF-539 CNS, 104% in the test on UACC-257 melanoma and 108% with M14 melanoma.
As to `COc1cccc(C2CC(=O)Nc3c2c(C)nn3-c2nc3ccccc3[nH]2)c1OC` (stereo not drawn), the growth in the test with DU-145 prostate was 76.5%; in the test with K-562 leukemia it was 40.9%; in the test on MALME-3M melanoma, 52.3%; with MDA-MB-231 breast it was 82.1%; in the test on RXF 393 renal, 64.2%; in the test on SF-268 CNS, 76.4%. Moreover, the growth in the test on SF-295 CNS was 7.64% (active); in the test on SF-539 CNS, 99.7%; in the test with UACC-257 melanoma, 79.1%; in the test on M14 melanoma, 65.4%.
On to `COc1ccc(Cn2cc(COc3cc(/C=C/C(=O)c4cc(OC)c(OC)c(OC)c4)ccc3OC)nn2)cc1`, for which the growth with DU-145 prostate is 88.5%; in the test on K-562 leukemia it was 12%; with MALME-3M melanoma, 101%; with MDA-MB-231 breast, 84.9%; in the test with RXF 393 renal, 90.3%; in the test with SF-268 CNS, 94.6%. Further, the growth with SF-295 CNS is 32.2%; in the test on SF-539 CNS it was 49.2%; in the test on UACC-257 melanoma it was 96.1%; in the test on M14 melanoma, 90.9%.
For the molecule `COc1cc(Br)c(OC)cc1Br`, the growth in the test on DU-145 prostate is 106%; in the test with K-562 leukemia, 104%; in the test on MALME-3M melanoma, 75.4%; in the test on MDA-MB-231 breast, 85.6%; in the test with RXF 393 renal, 116%; in the test with SF-268 CNS it was 98.6%. In addition, the growth was 94.7% in the test with SF-295 CNS, 93.6% in the test on SF-539 CNS and 91.5% with M14 melanoma.
In the case of `COc1cc(C(=O)/C=C/c2cc(C(=O)c3cc(OC)c(OC)c(OC)c3)ccc2OC)ccc1N`, the growth with DU-145 prostate is 26.7%; in the test with K-562 leukemia, 4.22% (active); in the test with MALME-3M melanoma it was -36.1% (active); with MDA-MB-231 breast it was 23.1%; in the test on RXF 393 renal, -32.5% (active); in the test with SF-268 CNS, -28.1% (active). Also, the growth with SF-295 CNS was 9.88% (active); in the test with SF-539 CNS, -53.2% (active); in the test with UACC-257 melanoma it was -11.9% (active); with M14 melanoma, -52.9% (active).
Regarding `O=S(=O)(NCCNc1cc(-c2cn(-c3ccccc3)nc2-c2ccccc2)ccn1)c1cccc2ccccc12`, the growth in the test with DU-145 prostate was 68.9%; in the test on K-562 leukemia, 20.7%; with MALME-3M melanoma, 60.7%; with MDA-MB-231 breast, 40%; in the test with RXF 393 renal, 55.3%; in the test with SF-268 CNS, 55%. The growth in the test with SF-295 CNS was 35.9%; in the test with SF-539 CNS, 56.9%; in the test with M14 melanoma, 42.9%.
For `CC[C@H](C)[C@H]1NC(=O)[C@@H](N[C@](C)(O)[C@@H](N)CC(C)C)[C@@H](C)OC(=O)[C@H](Cc2ccc(OC)cc2)N(C)C(=O)[C@@H]2CCCN2C(=O)[C@H](CC(C)C)NC(=O)[C@@H](C)C(=O)[C@H](C(C)C)OC(=O)C[C@@H]1O`, the growth is -17.5% (active) in the test with DU-145 prostate; 2.2% (active) in the test with K-562 leukemia; -21.4% (active) with MALME-3M melanoma; -15.8% (active) with MDA-MB-231 breast; -33.1% (active) in the test with RXF 393 renal; -1.13% (active) in the test with SF-268 CNS. Besides, the growth with SF-295 CNS was -52.1% (active); in the test with SF-539 CNS it was -27.6% (active); in the test on UACC-257 melanoma it was -24.7% (active); in the test with M14 melanoma, -75.3% (active).
Take `O=C(CCC(=O)OC1CCCC1)OC1CCCC1`: the growth was 102% with DU-145 prostate; 96% in the test with K-562 leukemia; 102% with MALME-3M melanoma; 105% with MDA-MB-231 breast; 97.6% with RXF 393 renal; 99.7% with SF-268 CNS. In addition, the growth with SF-295 CNS was 99.3%; with SF-539 CNS, 87.8%; with UACC-257 melanoma, 85.4%; in the test on M14 melanoma, 112%.
As for `COc1cc(Cn2c(SCCC(=O)Nc3ccc(F)cc3)nc3ccccc3c2=O)cc(OC)c1OC`, the growth was 101% in the test on DU-145 prostate; 70.8% in the test on K-562 leukemia; 91.7% with MALME-3M melanoma; 65.9% with MDA-MB-231 breast; 74.3% with RXF 393 renal; 80.9% in the test on SF-268 CNS. Also, the growth was 88.2% in the test with SF-295 CNS, 84.2% in the test on SF-539 CNS, 93.2% with UACC-257 melanoma and 93% in the test on M14 melanoma.
With `O=C(c1c[nH]c2ccccc12)C(Sc1nc2ccccc2c(=O)[nH]1)c1ccccc1` (stereo not drawn), the growth with DU-145 prostate is 94.3%; in the test with K-562 leukemia it was 101%; in the test on MALME-3M melanoma, 88.7%; in the test with MDA-MB-231 breast it was 91.6%; in the test with RXF 393 renal, 26.1%; with SF-268 CNS it was 105%. Further, the figures for the growth with SF-295 CNS, in the test with SF-539 CNS and with M14 melanoma were 93.1%, 89.2% and 104%, respectively.
In the case of `COC(=O)CCCCCCN=Cc1c(O)c(O)c(C(C)C)c2cc(C)c(-c3c(C)cc4c(C(C)C)c(O)c(O)c(C=NCCCCCCC(=O)OC)c4c3O)c(O)c12`, the growth with DU-145 prostate is 30.6%; with K-562 leukemia, 10.5%; in the test on MALME-3M melanoma, 68.5%; in the test on MDA-MB-231 breast it was 11.9%; in the test on RXF 393 renal, 36.2%; in the test on SF-268 CNS, 32.8%. Moreover, the results for the growth with SF-295 CNS, in the test on SF-539 CNS and with M14 melanoma were 7.26% (active), 15.2% and 27%, respectively.
On to `Clc1cccc(Cl)c1Cn1c(-c2cncs2)nc2ccccc21`, for which the growth in the test with DU-145 prostate is 110%; in the test on K-562 leukemia it was 35.3%; with MALME-3M melanoma it was 81%; with MDA-MB-231 breast it was 82.5%; in the test on RXF 393 renal, 95%; in the test with SF-268 CNS it was 98.2%. For the same molecule, the growth was 65.4% in the test on SF-295 CNS, 96.8% in the test with SF-539 CNS, 76.6% in the test with UACC-257 melanoma and 89.5% in the test with M14 melanoma.
For `CCc1c(C(=O)Nc2ccc3ccccc3c2)[nH]c(C)c1C(C)=O`, the growth in the test on DU-145 prostate was 107%; in the test on K-562 leukemia it was 81.2%; in the test with MALME-3M melanoma it was 95.7%; in the test on MDA-MB-231 breast, 93.3%; in the test on RXF 393 renal, 96.7%; in the test on SF-268 CNS, 110%. The growth with SF-295 CNS was 102%; with SF-539 CNS, 96.2%; with M14 melanoma it was 93.8%.
Turning to `Cc1ccc(OCCn2c(C)nn(-c3ccc(Cl)cc3)c2=O)cc1`, the growth was 135% in the test with DU-145 prostate; 107% with K-562 leukemia; 99.8% in the test with MALME-3M melanoma; 103% in the test with MDA-MB-231 breast; 125% with RXF 393 renal; 117% with SF-268 CNS. In addition, the growth in the test with SF-295 CNS was 98.9%; with SF-539 CNS, 110%; in the test on UACC-257 melanoma, 104%; with M14 melanoma, 102%.
In the case of `COc1ccc(C2CC(=O)Nc3c2c(C)nn3-c2nc3ccccc3[nH]2)cc1OC` (stereo not drawn), the growth in the test on DU-145 prostate was 86.6%; in the test on K-562 leukemia, 63%; in the test with MALME-3M melanoma, 38.5%; with MDA-MB-231 breast it was 87.1%; in the test on RXF 393 renal it was 12.2%; in the test with SF-268 CNS, 69.9%. Moreover, the growth in the test on SF-295 CNS was -9% (active); in the test on SF-539 CNS, 97.7%; in the test with UACC-257 melanoma, 89%; in the test with M14 melanoma, 48.1%.
